Laboratory results reported in PubChem BioAssay AID1851 (National Center for Advancing Translational Sciences (NCATS), 2009).
“And” between values parts separate entries of the source, which are not always exact repeats. Equal values may be shown once. In all, about 16,000 compounds went through this assay and about 5,800 (36%) were called active. Not shown: some 23% with an inconclusive outcome. The call rests on the fitted dose curve; in most records, active means well fitted curve in the direction sought with a large enough effect; inconclusive means small, poorly fitted or top-dose-only effect, or effect the other way; inactive means no such curve, though single readings can be large or run the other way. The list shows a part of the results.

Biological target: Cytochrome P450 2C19 (Homo sapiens) (UniProt P33261)
Sequence (P33261 whole entry, looked up): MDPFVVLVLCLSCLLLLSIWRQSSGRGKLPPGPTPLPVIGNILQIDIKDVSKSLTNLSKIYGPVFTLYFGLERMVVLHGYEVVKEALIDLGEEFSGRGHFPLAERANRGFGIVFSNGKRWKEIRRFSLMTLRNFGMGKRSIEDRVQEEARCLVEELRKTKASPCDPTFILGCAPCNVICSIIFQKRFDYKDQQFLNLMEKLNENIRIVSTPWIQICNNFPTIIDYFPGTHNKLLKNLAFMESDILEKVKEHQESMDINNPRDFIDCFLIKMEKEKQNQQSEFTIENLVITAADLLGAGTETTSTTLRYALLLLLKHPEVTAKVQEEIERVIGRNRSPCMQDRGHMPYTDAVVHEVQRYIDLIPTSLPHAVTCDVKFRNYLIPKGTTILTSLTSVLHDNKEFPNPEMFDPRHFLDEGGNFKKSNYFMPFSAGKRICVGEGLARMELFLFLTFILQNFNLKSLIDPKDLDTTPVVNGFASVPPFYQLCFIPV
Test: Cytochrome panel assay with activity outcomes
Conditions: recombinant CYP, pro-luciferin dealkylation, luminescence, p450-cyp2c19; series mostly up to 57.1 µM; activity, negative = inhibition: at the top concentration
On the % scale 0 is the no-effect control and ±100 the full control effect.

SMILES | AC50 | activity, negative = inhibition
COc1ccc(CNc2ncncc2-c2ccc(N(C)C)cc2)c(OC)c1 | 1.58 µM (active) | 
Cc1ccc(NC(=O)CN2C(=O)N/C(=C/c3ccc(C)o3)C2=O)cc1 | inactive | 
c1ccc(Oc2cc(-c3ccccc3)ncn2)cc1 | 2.51 µM (active) | 
Cc1cc2c(s1)CCCCC(=O)N2 | 22.4 µM (active) | 
O=C(Nc1ccc(C(=O)Nc2ccc(C(=O)Nc3ccc(S(=O)(=O)O)c4cc(S(=O)(=O)O)cc(S(=O)(=O)O)c34)cc2)cc1)Nc1ccc(C(=O)Nc2ccc(C(=O)Nc3ccc(S(=O)(=O)O)c4cc(S(=O)(=O)O)cc(S(=O)(=O)O)c34)cc2)cc1 |  | -38.1% (inactive)
COC(=O)[C@@H]1CC[C@H](C)[C@@H](c2ccc(C)cc2)N1C(=O)c1ccc(/C=N\O[C@@H]2O[C@H](COC(C)=O)[C@H](OC(C)=O)[C@H](OC(C)=O)[C@H]2OC(C)=O)cc1 |  | -28.1% [at 11.4 µM] (inactive)
O=C(O)[C@@H](O)c1ccc(F)cc1 |  | 10.1% [at 11.4 µM] (inactive)
CC(C)Cn1cnc2c(Sc3c([N+](=O)[O-])ncn3C)nc(N)nc21 |  | 17.8% [at 11.4 µM] (inactive)
COc1ccc2c(c1OC)C(=O)O[C@@H]2[C@H]1c2c(cc3c(c2OC)OCO3)CCN1C | 0.158 µM (active) | 
Cn1c(=O)c2c(nc(N3CCN(c4ccccn4)CC3)n2Cc2ccccc2Cl)n(C)c1=O | 3.16 µM (active) | 
CCOc1ccccc1OCCOc1ccc(F)cc1 | 4.47 µM (active) | 
COc1cccc(-c2cc(C(F)(F)F)nc(N3CCN(c4ccccc4)CC3)n2)c1 | 8.91 µM (active) | 
COC(=O)[C@@H]1CC[C@H](C)[C@@H](c2ccc(C)cc2)N1C(=O)c1ccc(/C=N\O[C@@H](C)CN2CCCc3nc(C)c(C)cc32)cc1 |  | 24.5% [at 11.4 µM] (inactive)
O=C(O)C1=C/C(=C(/c2ccccc2)c2cc(C(=O)O)c(O)c3ccccc23)c2ccccc2C1=O |  | 29% [at 11.4 µM] (inactive) and -20.5% [at 11.4 µM] (inactive)
COc1cccc(C2=NOC(C(=O)Nc3cccnc3)C2)c1 (stereo not given) | 10 µM (active) | 
CCOC(=O)c1c(C)nc2sc3c(=O)n(-c4ccc(C(C)=O)cc4)nnc3c2c1-c1ccc(Cl)cc1 |  | -21.6% (inactive)
C[C@@H](C(=O)NCc1ccccn1)[C@H]1C[C@]1(C)[C@H](NC(=O)OCc1ccccc1)c1ccccc1 | 2 µM (active) | 
Cc1nc(SC(C(=O)c2ccccc2)c2ccccc2)n[nH]1 (stereo not given) | 2.51 µM (active) | 
C=CCNc1sc(C(=O)c2ccccc2)c(N)c1C#N | 6.31 µM (active) | 
CC(C)Nc1cc(C(F)(F)F)nc(-c2ccccn2)n1 |  | -40.7% (inactive)
CCOc1ccc(/C(O)=C2/C(=O)C(=O)N(CCCn3ccnc3)C2c2cccs2)cc1Cl (stereo not given) | 14.1 µM (active) | 
CC(C)(C)NC(=O)C(=O)N/N=C/c1ccc(Br)cc1 | 14.1 µM (active) | 
CCC(C)NC(=O)C1c2cc(OC)c(OC)cc2C(=O)N(C)C1c1cccs1 (stereo not given) |  | -15% (inactive)
CC(=O)NCCNc1ccnc(-c2ccccc2C)n1 |  | -6.01% (inactive)

SMILES | AC50 | activity, negative = inhibition
O=C(Nc1ncc(Cc2ccccc2)s1)C1COc2ccccc2O1 (stereo not given) |  | -19.2% (inactive)
CC(C)CC1NC(=S)N(C2CCCCC2)C1=O (stereo not given) | 7.94 µM (active) | 
CC1(C)N=C(N)N=C(N)N1CCCCc1ccccc1 |  | 24% [at 11.4 µM] (inactive)
N#Cc1c2c(c(-n3cnc4ccccc43)n3c1nc1ccccc13)CCC2 |  | -23.5% (inactive)
COc1cccc(-c2cc(NCc3ccccc3OC)ncn2)c1 | 7.94 µM (active) | 
COc1ccc2nc3oc(C(=O)NCc4cccs4)cc3cc2c1 |  | -60.4% (inactive)
CC(=O)Nc1ccc(S(=O)(=O)N=S(C)C)cc1 |  | 14.7% [at 11.4 µM] (inactive)
CCNc1ncc2nc(-c3ccc(F)cc3)c(=O)n(C)c2n1 |  | 12.1% (inactive)
C=CCSC[C@@H]1Nc2cc(Cl)c(S(N)(=O)=O)cc2S(=O)(=O)N1 |  | 7.79% [at 25.6 µM] (inactive)
O=C1CC(SC(=Nc2ccccc2)Nc2ccccc2)C(=O)N1c1cccc(Cl)c1 (stereo not given) | 2.24 µM (active) | 
C[C@H]1CN(CCO)CCN1c1ccccc1 |  | 34.1% [at 11.4 µM] (inactive)
COc1cccc(-c2cc(NCCc3c[nH]c4ccc(OC)cc34)ncn2)c1 | 0.501 µM (active) | 
CN1CCC(N(C)C(=O)CCc2nc3ccccc3c(=O)[nH]2)CC1 |  | 11.4% (inactive)
COc1ccccc1OC[C@H](O)COC(N)=O |  | -7.57% [at 25.6 µM] (inactive)
O=C1/C(=C\c2ccccn2)SC(=S)N1Nc1ncc(C(F)(F)F)cc1Cl | 7.94 µM (active) | 
Cn1c(Sc2ccc(-c3cccnc3)n2C)ccc1-c1cccnc1 | 1 µM (active) | 
CN(C)CCN1C(=O)C(O)=C(C(=O)c2cc3ccccc3o2)C1c1ccccn1 (stereo not given) |  | -7.42% (inactive)
COc1ccccc1CNc1ncnc2ccc(-c3ccccc3CN(C)C)cc12 |  | -41.1% (inactive)
Cc1sc(NC(=O)/C=C/c2ccc(C(C)C)cc2)c(C#N)c1C |  | -24.8% (inactive)
O=C(CN1CCCC1)N/N=C/c1ccc(-c2cccc(Cl)c2)o1 | 22.4 µM (active) | 
CCOC(=O)O[C@]1(C(=O)COC(=O)CC)CC[C@@H]2[C@@H]3CCC4=CC(=O)C=C[C@@]4(C)[C@H]3[C@H](O)C[C@]21C |  | -33.4% [at 25.6 µM] (inactive)
Clc1ccc(-c2noc(CN3CCCCC3)n2)cc1 | 1.58 µM (active) | 
CS(=O)(=O)Nc1ccc([N+](=O)[O-])cc1Oc1ccccc1 |  | -27.8% [at 25.6 µM] (inactive)
CC1CCN(c2ccc(/C=N/n3nnnc3N)cc2[N+](=O)[O-])CC1 | inactive | 

SMILES | AC50 | activity, negative = inhibition
CCOC(=O)C1=C(C)N=C2c3ccccc3C(=O)C2C1c1ccc(Cl)cc1 (stereo not given) | 0.631 µM (active) | 
Cc1cc(Cl)ccc1OCC(=O)N/N=C1\CCCc2ccccc21 |  | -19.7% (inactive)
CSc1cccc(NC(=O)Cn2cccc2)c1 | 6.31 µM (active) | 
CCCNC(=O)CC(NS(=O)(=O)c1ccc(Cl)cc1)c1ccco1 (stereo not given) | 1 µM (active) | 
CN(Cc1cc(Cl)cc(Cl)c1O)Cc1c(O)ccc2ccccc12 | 1.26 µM (active) | 
CN(C)c1ccc(-c2nc(Nc3ccncc3)c3ccccc3n2)cc1 | 10 µM (active) | 
O=c1c(-c2ccc(F)cc2)nc2cncnc2n1C1CC1 |  | 4.09% (inactive)
CN1CCN(c2ccncc2S(=O)(=O)N2CCN(C)CC2)CC1 |  | 15.7% [at 11.4 µM] (inactive)
CC(=O)OC[C@@H]1O[C@H](CCON=C(C)C)C=C[C@@H]1OC(C)=O |  | -20.6% [at 11.4 µM] (inactive)
Cn1c(=N)c(S(=O)(=O)c2ccc(F)cc2)cc2c(=O)n3ccccc3nc21 | 11.2 µM (active) | 
CCC(=O)c1ccc2c(c1)N(CCCN(C)C)c1ccccc1S2 |  | -7.66% (inactive)
N=C1[C@@H](O)[C@]2(I)c3ccccc3N3C(=N)[C@H](O)[C@@H]4c5ccccc5N1[C@@H]4[C@@H]32 | 3.16 µM (active) | 
Cc1cc2ccccc2nc1SCC(=O)Nc1nc(-c2ccccc2)cs1 |  | -7.04% (inactive)
CCOC(=O)NCc1ccc2c(c1)cc(C)n2C | 15.8 µM (active) | 
O=C(O)c1ccc(C(=O)O)c(C(=O)O)c1.[NH-][C@@H]1CCCC[C@@H]1[NH-].[Pt] |  | -17.9% [at 11.4 µM] (inactive)
O=S(=O)(c1ccccc1)N1CCC[C@@]2(CCN(c3ccccc3)C2)C1 | 0.316 µM (active) | 
N#CC(=C(/N)Sc1ccccc1N)/C(C#N)=C(/N)Sc1ccccc1N |  | -43% (inactive)
Cc1ccc(C)c(/C(=N\N=C(N)N)C2CC2)c1 |  | -19.5% [at 11.4 µM] (inactive)
COc1ccccc1CNc1ccnc(-c2ccoc2)n1 | 7.94 µM (active) | 
CC(C)c1ccc(CN(C(=O)C2COc3ccccc3O2)C2CCS(=O)(=O)C2)cc1 (stereo not given) | 10 µM (active) | 
COc1ccc2[nH]cc(CCNc3cc(-c4ccccc4C)ncn3)c2c1 | 7.94 µM (active) | 
CCNc1ncc2nc(CCc3ccccc3)c(=O)n(CCC#N)c2n1 | 15.8 µM (active) | 
COCCn1c(=O)c(-c2cccc(Cl)c2)nc2cncnc21 |  | -24.7% (inactive)
COc1ccc2[nH]c3c(c2c1)CN(C)CC3 |  | -22.7% (inactive)

SMILES | AC50 | activity, negative = inhibition
COc1ccc(COC(=O)N/N=C2/C[C@@H](O)[C@@H](O)[C@@H]3[C@H]4C(=O)N(c5ccc(F)cc5F)C(=O)[C@@H]4CC[C@@H]23)cc1 |  | -19.3% [at 11.4 µM] (inactive)
O=C(c1cccc(F)c1)N1CCC[C@@]2(CCN(c3ccccc3)C2)C1 |  | 4.02% (inactive)
CCc1ccc(/C=C\C(=O)N2CCc3ccccc3C2)cc1 | 4.47 µM (active) | 
O=C(c1ccc(COc2ccc(F)cc2)o1)n1cccn1 | 3.55 µM (active) | 
CC(=O)c1ccc(N2CCC(c3cc(-c4ccc(Cl)cc4Cl)n[nH]3)CC2)c([N+](=O)[O-])c1 | 0.282 µM (active) | 
CCc1cc2c(nc1CC)CCN(CC/C(C)=N/OCC[C@@H]1C=C[C@H](OC(C)=O)[C@H](COC(C)=O)O1)C2 |  | 7.29% [at 11.4 µM] (inactive)
CC1CCc2c(C(=O)Nc3nccs3)csc2C1 (stereo not given) | 2.82 µM (active) | 
O=C(O)c1cc([N+](=O)[O-])ccc1NCCCc1ccccc1 |  | -3.04% (inactive)
O=C(Nc1ccccc1C(=O)NCCc1ccccc1)c1ccco1 | 8.91 µM (active) | 
CN(C)[C@H]1C(=O)C(C(=O)NCN2CCCC2)=C(O)[C@]2(O)C(=O)C3=C(O)c4c(O)cccc4[C@](C)(O)[C@H]3C[C@H]12 |  | -26.1% [at 11.4 µM] (inactive)
CCn1c(SCC(=O)NC(=O)NCc2ccco2)nnc1-c1cccs1 | 14.1 µM (active) | 
c1ccc(CCc2cccnc2)nc1 |  | -11.1% [at 11.4 µM] (inactive)
Cc1noc(C)c1-c1cc(NCc2ccccc2)ncn1 |  | -41.3% (inactive)
COc1cccc(Nc2ncc3nc(-c4cccs4)c(=O)n(Cc4cccs4)c3n2)c1 |  | -1.11% (inactive)
CCOc1ccc(/C=C2\C(=O)c3ccccc3OC2c2ccccc2)cc1 (stereo not given) | 1.12 µM (active) | 
CCc1nc(SCC(=O)c2ccc(Cl)s2)c2oc3ccccc3c2n1 | 0.562 µM (active) | 
CN(C)Cc1ccccc1-c1cc(NCc2cccs2)ncn1 |  | 7.11% (inactive)
CCCCNS(=O)(=O)c1ccc(OC)c(Cl)c1Cl | 0.794 µM (active) | 
COc1cccc(Cn2c(=O)c(-c3cccs3)nc3cnc(OCc4ccccc4)nc32)c1 |  | -11.8% (inactive)
c1ccc2c(c1)ncn2-c1ncnc2sc3c(c12)CCCC3 | 8.91 µM (active) | 
C(=Nc1cnc2ccccc2c1)c1ccc2ccccc2n1 |  | 34% [at 11.4 µM] (inactive)
Cc1ccc(-n2c(C)nnc2SCC(=O)N2CCc3ccccc3C2)cc1C | 22.4 µM (active) | 
COCCn1c(=O)c(-c2ccc(OC)cc2)nc2cnc(N3CCOCC3)nc21 |  | 1.17% (inactive)
